Records with an inconclusive call do not appear. The source made the active and inactive calls. Unless noted, no cut-off is given here; in the data, nearly all actives have AC50 up to about 26 µM.
What was measured:
[1] = tested on: Neuropilin-2 / VEGF-C interaction (human); assay: small molecules blocking Neuropilin-2/VEGF-C interaction – biochemical, microplate binding format, z-score (AID 743281; call rule not given here); conditions: microplate NRP2/VEGF-C binding assay; stronger effect = lower value
[2] = viability loss in pontine glioma line – cell-based, SU-DIPG-XXV, MIPE5.0, CellTiter-Glo, qHTS, dose response (AID 1347065); conditions: CellTiter-Glo ATP luminescence;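 note: cells exposed to compound for 48 hours before ATP readout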
[3] = JHH-DIPG-1 glioma cell viability, MIPE5.0 library, CellTiter-Glo luminescence, qHTS (AID 1347067); conditions: JHH-DIPG-1 glioma viability, CellTiter-Glo ATP luminescence;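 note: cells exposed to compound for 48 hours before readout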
[4] = growth inhibition of DIPG cells – cell-based, MIPE5.0 library, qHTS (AID 1347068; cut-off not given, nearly all actives have IC50 up to about 30 µM;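 for IC50: cells exposed to compound for 48 hours before viability readout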); conditions: SU-DIPG-XXV viability
[5] = viability loss in pontine glioma line – cell-based, SU-DIPG-XVII, MIPE5.0, CellTiter-Glo, qHTS, dose response (AID 1347060); conditions: CellTiter-Glo ATP luminescence;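 for AC50: cells exposed to compound for 48 hours before viability readout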
[6] = viability loss in pontine glioma line – cell-based, SU-DIPG-XIII, MIPE4.0, CellTiter-Glo, qHTS, dose response (AID 1347061; cut-off not given, nearly all actives have AC50 up to about 37 µM;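 note: cells exposed to compound for 48 hours before readout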); conditions: CellTiter-Glo ATP luminescence
[7] = viability loss in pontine glioma line – cell-based, SU-DIPG-XIII, MIPE5.0, CellTiter-Glo, qHTS, dose response (AID 1347064; cut-off not given, nearly all actives have AC50 up to about 23 µM;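 for AC50: cells exposed to compound for 48 hours before the viability read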); conditions: CellTiter-Glo ATP luminescence
[8] = viability loss in pontine glioma line – cell-based, SU-DIPG-IV, MIPE4.0, CellTiter-Glo, qHTS, dose response (AID 1347063; cut-off not given, nearly all actives have AC50 up to about 30 µM;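 note: compound exposure lasted 48 hours before the viability readout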); conditions: CellTiter-Glo ATP luminescence
[9] = chitosan synthesis blockers in C. neoformans – flow cytometry, Cibacron Brilliant Red staining (AID 1347148; call rule not given here;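 note: compound exposure lasted three days at 37 degrees C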); conditions: Cryptococcus neoformans chitosan, stronger effect = lower value; at 10 µM unless noted
[10] = target: ATP-dependent translocase ABCB1 (Homo sapiens) (UniProt P08183); assay: P-glycoprotein substrate transport blockade – cell-based (AID 377; in the data active = fluorescence slope change above about 50%); conditions: MDR1-expressing cells, fluorescent substrate accumulation slope; stronger effect = higher value; concentration not given here
[11] = GFP-Q80 aggregate reduction, neuronal-like cells, cell-based, NGF-treated PC12, GFPQ80 (AID 1614); conditions: PC12 NGF-treated GFP-polyQ80 inclusion reduction;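 note: lower means fewer inclusions and 0 means no inclusions at all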

Sequence of ATP-dependent translocase ABCB1 (Homo sapiens) (P08183 whole entry, looked up): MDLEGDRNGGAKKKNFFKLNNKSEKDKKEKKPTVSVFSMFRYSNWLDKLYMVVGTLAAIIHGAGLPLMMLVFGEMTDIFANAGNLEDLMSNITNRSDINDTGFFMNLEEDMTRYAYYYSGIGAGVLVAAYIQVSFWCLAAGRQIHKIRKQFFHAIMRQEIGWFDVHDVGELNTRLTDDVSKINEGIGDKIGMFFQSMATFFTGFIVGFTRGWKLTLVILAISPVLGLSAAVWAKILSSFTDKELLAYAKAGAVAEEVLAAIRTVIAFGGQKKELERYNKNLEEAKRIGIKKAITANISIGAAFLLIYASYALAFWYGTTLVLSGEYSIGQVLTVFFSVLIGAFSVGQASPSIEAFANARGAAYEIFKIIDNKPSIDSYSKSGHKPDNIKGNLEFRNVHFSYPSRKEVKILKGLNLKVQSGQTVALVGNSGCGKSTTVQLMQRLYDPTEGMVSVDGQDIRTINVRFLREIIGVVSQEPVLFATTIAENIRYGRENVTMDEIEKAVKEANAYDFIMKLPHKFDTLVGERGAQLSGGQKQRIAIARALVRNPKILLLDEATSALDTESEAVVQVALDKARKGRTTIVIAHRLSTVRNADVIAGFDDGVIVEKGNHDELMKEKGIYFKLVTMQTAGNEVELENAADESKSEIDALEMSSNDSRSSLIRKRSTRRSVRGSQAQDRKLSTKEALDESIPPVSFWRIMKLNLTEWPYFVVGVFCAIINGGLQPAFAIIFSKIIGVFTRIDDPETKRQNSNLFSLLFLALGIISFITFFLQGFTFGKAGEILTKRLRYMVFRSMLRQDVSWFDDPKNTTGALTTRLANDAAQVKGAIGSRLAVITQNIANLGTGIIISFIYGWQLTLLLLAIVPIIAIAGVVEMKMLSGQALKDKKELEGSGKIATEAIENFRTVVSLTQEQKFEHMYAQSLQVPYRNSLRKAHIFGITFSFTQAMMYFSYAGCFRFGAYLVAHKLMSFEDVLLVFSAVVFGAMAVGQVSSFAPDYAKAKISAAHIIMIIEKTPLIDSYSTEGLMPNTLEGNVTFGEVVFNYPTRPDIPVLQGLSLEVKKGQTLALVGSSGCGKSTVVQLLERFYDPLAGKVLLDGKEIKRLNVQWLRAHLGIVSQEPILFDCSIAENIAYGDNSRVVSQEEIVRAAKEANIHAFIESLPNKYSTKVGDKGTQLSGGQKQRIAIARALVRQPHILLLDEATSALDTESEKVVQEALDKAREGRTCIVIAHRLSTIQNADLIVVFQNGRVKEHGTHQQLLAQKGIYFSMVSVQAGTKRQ

## OC[C@H]1O[C@@H](Oc2cc(O)cc(/C=C/c3ccc(O)cc3)c2)[C@H](O)[C@@H](O)[C@@H]1O
[1]
  z-score: 0.265 (inactive)
[2]
  outcome: inactive
[3]
  outcome: inactive
[4]
  outcome: inactive

## Nc1ccn([C@@H]2O[C@H](CO)[C@@H](O)C2O)c(=O)n1 (some centres undefined)
[1]
  z-score: 0.042 (inactive)
[5]
  AC50: 0.263 µM (active)
[6]
  outcome: inactive
[7]
  outcome: inactive
[2]
  outcome: inactive
[3]
  outcome: inactive
[4]
  outcome: inactive

## C=CC1=C(C(=O)O)N2C(=O)[C@@H](NC(=O)/C(=N\O)c3csc(N)n3)[C@H]2SC1 (stereo in doubt)
[1]
  outcome: inactive
[8]
  outcome: inactive

## C[C@]12CC[C@@H]3c4ccc(O)cc4CC[C@H]3[C@@H]1CC[C@@H]2O
[7]
  outcome: inactive
[2]
  outcome: inactive
[9]
  fold fluorescence: 5.13 [at 183.6 µM] (inactive)

## CCCc1nc(C(C)(C)O)c(C(=O)OCc2oc(=O)oc2C)n1Cc1ccc(-c2ccccc2-c2nn[nH]n2)cc1
[1]
  outcome: inactive

## CCN1CCN(C(=O)N[C@@H](C(=O)N[C@@H]2C(=O)N3[C@@H]2SC(C)(C)[C@@H]3C(=O)O)c2ccccc2)C(=O)C1=O
[10]
  fluorescence slope change: 1.5% (inactive)

## O=c1cc(-c2ccccc2)oc2cc(O)c(O)c(O)c12
[6]
  outcome: inactive
[8]
  outcome: inactive

## COc1cc(CNC(=O)CCCC/C=C/C(C)C)ccc1O
[5]
  outcome: inactive
[6]
  outcome: inactive
[8]
  outcome: inactive
[3]
  outcome: inactive
[4]
  outcome: inactive
[9]
  fold fluorescence: 7.26 [at 163.7 µM] (inactive)

## CN1C[C@H](C(=O)N[C@]2(C)O[C@@]3(O)[C@@H]4CCCN4C(=O)[C@H](Cc4ccccc4)N3C2=O)C[C@@H]2c3cccc4[nH]cc(c34)C[C@H]21
[10]
  fluorescence slope change: 122% (active)

## O=c1cc(-c2ccc(O)cc2)oc2cc(O)cc(O)c12
[11]
  inclusion score: 1.5
[5]
  AC50: 16.6 µM (active)
[8]
  AC50: 2.96 µM (active)
[7]
  AC50: 16.6 µM (active)

## CCCCCCCCCCCC1=C(O)C(=O)C=C(O)C1=O
[6]
  outcome: inactive
[8]
  AC50: 0.0526 µM (active)
[4]
  outcome: inactive

## O=C(O)c1cccnc1C(=O)O
[11]
  inclusion score: 2

## NCCc1cnc[nH]1
[11]
  inclusion score: 2
[5]
  outcome: inactive
[6]
  outcome: inactive
[7]
  outcome: inactive
[2]
  outcome: inactive
[3]
  outcome: inactive
[4]
  outcome: inactive
[9]
  fold fluorescence: 5.22 [at 449.9 µM] (inactive)

## COc1c(C)c2c(c(O)c1C/C=C(\C)CCC(=O)O)C(=O)OC2
[11]
  inclusion score: 1
[5]
  AC50: 0.742 µM (active)
[9]
  fold fluorescence: 7.43 [at 156.1 µM] (inactive)

## CC/C(=C(\c1ccccc1)c1ccc(OCCN(C)C)cc1)c1ccccc1
[10]
  fluorescence slope change: 142% (active)
[5]
  AC50: 17.1 µM (active)
[8]
  AC50: 26.4 µM (active)
[7]
  AC50: 13.5 µM (active)
[2]
  AC50: 19.1 µM (active)
[3]
  AC50: 21.5 µM (active)
[4]
  IC50: 17.1 µM (active)
[9]
  fold fluorescence: 8.26 [at 134.6 µM] (inactive)

## CCC(c1ccc(O)cc1)C(CC)c1ccc(O)cc1 (centres undefined)
[10]
  fluorescence slope change: 18% (inactive)
[5]
  outcome: inactive
[7]
  outcome: inactive
[2]
  outcome: inactive
[4]
  outcome: inactive

## c1ccc2c(Cc3c[nH]c4ccccc34)c[nH]c2c1
[5]
  outcome: inactive
[7]
  outcome: inactive
[2]
  outcome: inactive
[4]
  outcome: inactive
[9]
  fold fluorescence: 4.77 (inactive)
